FUS yeast rescue: FUS proteinopathy suppression in yeast. S. cerevisiae FUS-expressing, growth rescue, OD600, 24 h. Potency, µM (series often up to 76.6 µM), most hits filed as activators. AID 1347120. actives 0.24% (n = 390,000); note: nearly all actives have a fitted effect of over 55% in size
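Galactose (2%) drives FUS expression in yeast precultured in raffinose; seeding density OD 0.005. Test compounds incubated 24hr at 30C and 99% humidity before absorbance at 600 nm was measured.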
uPA generation: cell surface uPA generation inhibition; cell surface uPA generation assay, qHTS; Potency, µM (top dose mostly 38.3 µM), usual class: inhibitors; actives 0.31% (n = 330,000); AID 540303; active = well fitted inhibition curve with a large enough effect; inconclusive = small, poorly fitted or top-dose-only effect; inactive = no such curve, though single readings can be large or run the other way; tested in mouse RAW 264.7 cells; note: nearly all actives have a fitted effect of over 55% in size
Abeta rescue: restores growth of yeast expressing A-beta42 peptide. yeast expressing A-beta42, growth rescue, OD600, 48 h; response scale: 0% DMSO, 100% iron-clioquinol control. Potency, µM (titrated, usually from 46.1 µM), most hits filed as activators. AID 1347071. actives 0.063% (n = 410,000); note: nearly all actives have a fitted effect of over 55% in size
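Yeast A-beta toxicity model in growth medium with pinned compounds, 48 h at 30 C; growth read as absorbance at 600 nm. Normalized to FeCl3/clioquinol equimolar mix (positive) and DMSO (negative).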
BCR signal inh: blocks chronic active B-cell receptor signaling; ABC-DLBCL IkBa-CBG/CBR reporter, luminescence ratio, 4 h; Potency, µM (series often up to 46.1 µM), actives largely listed as inhibitors; actives 0.05% (n = 340,000); AID 493014; active = well fitted inhibition curve with a large enough effect in the signal ratio, with a control signal flat, not every such curve was filed as active; inconclusive = small, poorly fitted or top-dose-only effect, or effect the other way, or a change in a side signal; the % refers to the signal ratio
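Concentration-response series (up to 46 uM) were applied to TMD8 dual-reporter cells for 4 h at 37C with doxycycline. Green/red ratio, after filter-overlap correction, defined %Activity; red signal alone was normalised to basal cells and zero luminescence.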
TDP-43 yeast inh: rescues yeast growth from TDP-43 toxicity | TDP-43 expressing yeast growth rescue, BacTiter-Glo, 24 h | Potency, µM (series often up to 46.1 µM), usual class: activators | actives 1.8% (n = 410,000) | AID 652104; note: nearly all actives have a fitted effect of over 50% in size
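In this qHTS, compounds that restore growth of yeast expressing TDP-43 appear as activators. Cells (OD600=0.02, galactose medium, raffinose-pregrown) are incubated with compound 24 hr at 30 deg C and growth is quantified by BacTiter-Glo.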
aSyn yeast inh: alpha-synuclein toxicity inhibition in yeast; Yeast expressing alpha-synuclein, growth rescue, BacTiter-Glo, 24 h; Potency, µM (top dose mostly 46.1 µM), usual class: activators; actives 0.14% (n = 370,000); note: nearly all actives have a fitted effect of over 65% in size
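Rescue of yeast growth: cells expressing toxic alpha-synuclein, induced in galactose at OD600 0.02, incubated with compound 24 h at 30 C. ATP luminescence quantified growth; inhibitors of toxicity appear as activators.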
Each line names hits and unclear results; the compound was inactive in the other large screens; ! = a repeat was not active. A selection: hits, their analogues and other compounds. The true share with any hit is near 2.3%. Unless noted, calls come from the whole dose curve; as a rule, active = well fitted curve in the direction sought with a large enough effect; inconclusive = small, poorly fitted or top-dose-only effect, or another doubt; inactive = no such curve, though single readings can be large; an effect the other way counts as inactive or inconclusive.

Cc1cc(C)nc(Sc2ncnc3c2oc2ccccc23)n1	BCR signal inh inconclusive, TDP-43 yeast inh 22.4µM
CCOC(=O)c1c(NC(=O)COC(=O)Cn2cnc3c2c(=O)n(C)c(=O)n3C)sc(C)c1CC	none
COc1cc(C2CC(=O)Oc3cc4c(cc32)OCO4)cc(OC)c1OC (stereo unspecified)	none
CCn1c2ccccc2c2nc3cc(OC)c(OC)cc3nc21	BCR signal inh inconclusive
CC(C)(C)c1ccc(C(=O)C=[N+]=[N-])cc1	BCR signal inh inconclusive
COc1ccc(CCNC(=O)c2sc3ccccc3c2Cl)cc1OC	BCR signal inh inconclusive
CCOC(=O)c1c(-c2ccccc2)[nH]c2ccc(O)cc12	BCR signal inh inconclusive
COc1ccc(-c2csc(NC(=O)c3ccccc3NS(=O)(=O)c3ccc(F)c(F)c3)n2)cc1	BCR signal inh inconclusive
Cc1ccc(C(=O)c2cc([N+](=O)[O-])ccc2N2CC(C)OC(C)C2)cc1 (stereo unspecified)	FUS yeast rescue inconclusive, uPA generation inconclusive, BCR signal inh inconclusive
COc1ccc(/C=N/NC(=S)Nc2c(C)n(C)n(-c3ccccc3)c2=O)cc1OC	none
C=C(CC)C(=O)c1ccc(OCC(=O)O)c(Cl)c1Cl	uPA generation 4.5µM, BCR signal inh inconclusive
COc1ccc(NC(=O)N(C)C[C@@H]2Oc3cc(C#CCN(C)C)ccc3S(=O)(=O)N([C@H](C)CO)C[C@H]2C)cc1	none (no result: uPA generation, BCR signal inh)
Cc1cccc(-n2c(SCC(=O)Nc3ncc(Cl)cc3Cl)nc3ccccc32)c1	FUS yeast rescue inconclusive, BCR signal inh inconclusive
COc1ccc2c(c1)CC/C(=C\c1ccc(C)o1)C2=O	uPA generation inconclusive, BCR signal inh inconclusive, TDP-43 yeast inh 17.8µM
O=C1CC(O)(C(F)(F)F)Oc2c1ccc1ccccc21 (stereo unspecified)	aSyn yeast inh 12.6µM
Cc1ccccc1OCC(=O)Nc1ccc(N2CCN(C(=O)c3ccco3)CC2)cc1	Abeta rescue inconclusive, BCR signal inh inconclusive, TDP-43 yeast inh 15.8µM
Cc1cc(C(=O)COC(=O)c2ccccc2O)c(C)n1CC1CCCO1 (stereo unspecified)	uPA generation inconclusive, BCR signal inh inconclusive
CCc1ccccc1N(CC(=O)N1CCCCC1)S(=O)(=O)c1ccccc1	none
CN(C(=O)c1ccc(-c2nn(C)c(=O)c3ccccc23)cc1)c1ccccc1	TDP-43 yeast inh 14.1µM (no result: aSyn yeast inh)
O=C1CC(c2ccco2)c2ccc3ccccc3c2N1 (stereo unspecified)	TDP-43 yeast inh 12.6µM
Cc1cccc(OCc2nnc(SCc3cc(=O)n4cc(Br)ccc4n3)o2)c1	none
Cc1ccc(S(=O)(=O)c2c(N)n(/N=C/c3ccco3)c3nc4ccccc4nc23)cc1C	BCR signal inh inconclusive
COCCNC(=S)N=Nc1c(O)[nH]c2c(C)cc(C)cc12	none
O=C(Oc1ccc(C(=S)N2CCOCC2)cc1)c1cccc([N+](=O)[O-])c1	FUS yeast rescue inconclusive
CCCCn1c(N)c(N(CC(C)C)C(=O)c2ccc(Cl)c(S(=O)(=O)N3CCCC3)c2)c(=O)[nH]c1=O	FUS yeast rescue 32µM
CCCOc1ccc(-c2c(C(=O)N/N=C/c3ccc(OCC)cc3)nnn2-c2nonc2N)cc1	none (no result: FUS yeast rescue)
CCOc1ccc(C(C(=O)NCCC(C)C)N(CCO)C(=O)c2snc(C(N)=O)c2N)cc1 (stereo unspecified)	none
Oc1c(C(c2ccc(Cl)cc2)N2CCCC2)cc(Cl)c2cccnc12 (stereo unspecified)	uPA generation inconclusive, BCR signal inh inconclusive, aSyn yeast inh inconclusive
Oc1ccccc1C=NNC(=S)Nc1ccc(F)cc1	TDP-43 yeast inh inconclusive, aSyn yeast inh 22µM (no result: BCR signal inh)
COc1ccccc1Cc1c(C2CCCCC2)nc2ccc(Br)cn12	TDP-43 yeast inh 13µM (no result: uPA generation, BCR signal inh)
NC(=S)Cc1ccc(Cl)cc1Cl	TDP-43 yeast inh 13µM
C(=C\c1ccccc1)/C=N/Nc1nc2ccccc2[nH]1	uPA generation 3.98µM, BCR signal inh inconclusive
CCc1c(C)c2ccc3c(c2oc1=O)CN(Cc1ccccc1)CO3	aSyn yeast inh 4.5µM (no result: uPA generation, BCR signal inh)
COC(=O)[C@]12C[C@H](CC(=O)N3CCCC3)C(=O)N(Cc3ccc(Cl)cc3Cl)C1=C[C@H](C(C)(C)C)O[C@@H]2C	FUS yeast rescue 17.8µM (no result: uPA generation, Abeta rescue, BCR signal inh, TDP-43 yeast inh, aSyn yeast inh)
CC(C)(C)N1C(=O)[C@H]2[C@@H](c3ccc(Br)cc3)N3C(=O)N(c4cccc(Br)c4)C(=O)[C@@]3(Cc3ccccc3)[C@H]2C1=O	FUS yeast rescue 5.01µM
N#CCCCSc1nnnn1-c1cccc(Cl)c1	TDP-43 yeast inh 22µM
CN1C(=O)C(=O)N(CC(=O)N2CCc3ccccc32)C1=O	BCR signal inh inconclusive
Cc1[nH]n(-c2ccccc2)c(=O)c1/C=N/NC(=O)c1ccccc1F	uPA generation inconclusive, Abeta rescue 10µM, BCR signal inh inconclusive, TDP-43 yeast inh inconclusive
S=C(NCCc1ccc(Cl)cc1)NCc1ccco1	Abeta rescue inconclusive
Cn1c(CC(=O)Nc2ccc(Cl)c(Cl)c2)nnc1SCC(=O)N1CCN(c2ccccc2)CC1	none (no result: uPA generation)
Cn1cc(C(=O)N/N=C/C(Br)=C\c2ccccc2)ccc1=O	BCR signal inh inconclusive
O=C(c1ccc(NC(=S)Nc2ccc(Cl)c(Cl)c2)cc1)N1CCCC1	TDP-43 yeast inh 17.8µM
CCC(=O)N1CCC1(C)C(=O)NS(=O)(=O)c1cccc(C#N)c1 (stereo unspecified)	none (no result: uPA generation, BCR signal inh)
O=C(CN1CCCC1)N/N=C/c1c(O)ccc2ccccc12	uPA generation 5.01µM
CCc1cccc(Nc2c3c(nc4ncnn24)CCC3)c1	BCR signal inh inconclusive, TDP-43 yeast inh 17.8µM
CC#CC#Cc1cccc(=O)o1	uPA generation 5.01µM, BCR signal inh inconclusive, TDP-43 yeast inh inconclusive
CC(=O)c1ccc(NC(=O)c2ccc(-c3ccc(Cl)cc3)o2)cc1	TDP-43 yeast inh 11.2µM (no result: uPA generation, BCR signal inh, aSyn yeast inh)
CCOc1ccccc1C(=O)N1CCC(n2nnc3cc(C)ccc32)CC1	TDP-43 yeast inh 17.8µM
C#CCNC(=O)C[C@H]1C[C@@]2(C(=O)OC)C(=C[C@H](C(C)(C)C)O[C@@H]2C)N(Cc2ccc(Cl)cc2Cl)C1=O	FUS yeast rescue 17.8µM (no result: uPA generation, Abeta rescue, BCR signal inh, TDP-43 yeast inh, aSyn yeast inh)
COC(=O)[C@@]12CCCCN1[C@H](c1ccc(-c3ccc(F)cc3)cc1)[C@@H]1C(=O)N(C)C(=O)[C@@H]12	BCR signal inh inconclusive, TDP-43 yeast inh 12.6µM
Cc1cc(NC(=O)c2cc(-c3ccccc3Cl)nc3ccccc23)no1	BCR signal inh inconclusive, TDP-43 yeast inh 14.1µM
N#C/C(=C\c1ccc(-c2ccccc2C(=O)O)o1)c1nc2ccccc2[nH]1	TDP-43 yeast inh 22µM!
O=C(NC(=S)N1CCN(c2ccc(Cl)cc2[N+](=O)[O-])CC1)c1ccco1	BCR signal inh inconclusive, TDP-43 yeast inh 13µM

Assay outcomes as filed in PubChem.
